Assay results taken from PubChem BioAssay AID651814 (National Center for Advancing Translational Sciences (NCATS), 2012).
Hit rate of the full screen: of about 2,100 compounds, about 590 (28%) were called active. Inconclusive results (about 42%) are left out. Calls follow the shape of the dose curve; as a rule, active = well fitted inhibition curve with a large enough effect; inconclusive = small, poorly fitted or top-dose-only effect; inactive = flat fitted curve, though single readings scatter. This is one part of the list.

target: DNA dC->dU-editing enzyme APOBEC-3F (Homo sapiens) (UniProt Q8IUX4); test: qHTS for inhibitors of Vif-A3F interactions: Cherry picks; conditions: HeLa A3F-eYFP + Vif (tagged APOBEC3F with the HIV-1 protein that degrades it), eYFP fluorescence, 24 h; also: nearly all actives have a fitted effect of over 70% in size;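 as to max response: % of control where 0% means no effect; active compounds raise eYFP fluorescence by blocking Vif-driven A3F loss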
Sequence (Q8IUX4 whole entry, looked up): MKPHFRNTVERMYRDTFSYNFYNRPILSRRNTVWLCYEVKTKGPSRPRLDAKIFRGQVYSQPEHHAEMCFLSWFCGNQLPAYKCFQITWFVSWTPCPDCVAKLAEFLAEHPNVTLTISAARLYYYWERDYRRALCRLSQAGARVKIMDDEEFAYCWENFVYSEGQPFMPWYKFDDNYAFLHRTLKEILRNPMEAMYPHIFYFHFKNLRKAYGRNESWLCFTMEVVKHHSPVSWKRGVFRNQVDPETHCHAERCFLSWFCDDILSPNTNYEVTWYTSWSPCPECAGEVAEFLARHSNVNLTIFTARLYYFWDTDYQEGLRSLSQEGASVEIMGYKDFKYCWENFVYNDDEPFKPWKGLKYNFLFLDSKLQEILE
Summary of the method: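 Read-out: yellow fluorescence (ex 488 nm, em 500-530 nm) by laser-scanning cytometer after 24 h compound exposure, several concentrations, at 37 deg C. Cells: HeLa line stably co-expressing Vif and C-terminally eYFP-tagged A3F; MG132 served as positive control.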
Potency is read from the fitted curve at half-maximal effect.

Row | SMILES | max response | Potency
1 | O=S(=O)([N-]c1nc2ccccc2nc1-[n+]1ccc(-c2ccncc2)cc1)c1ccccc1 | -0.136% (inactive) | 
2 | CCS(=O)(=O)C1=NN2C(=N)/C(=C\c3ccc(SCc4ccco4)o3)C(=O)N=C2S1 | -0.189% (inactive) | 
3 | FC(F)(F)c1ccccc1NC(=S)NN=C1CCCCCC1 | 0.807% (inactive) | 
4 | CCc1sc(-c2cc3ccc(O)cc3oc2=O)nc1-c1ccc(C)cc1 |  | 4.11 µM (active)
5 | COc1ccc(OC)c(NC(=O)c2sc3nc(Cc4ccccc4)cc(C(F)(F)F)c3c2N)c1 |  | 8.2 µM (active)
6 | Cc1sc2ncnc(N=Nc3c(O)[nH]c4ccccc34)c2c1C |  | 13 µM (active)
7 | N#Cc1c(C(F)(F)F)cc(-c2ccco2)nc1SCc1ccccn1 |  | 10.3 µM (active)
8 | NC(=S)N/N=C/c1cccc(O)c1O | -21% (inactive) | 
9 | CCN(CC)C(=O)CSC(Nc1cccc(F)c1)=C(C#N)C#N | -4.73% (inactive) | 
10 | CC[n+]1c(/C=C/Nc2ccccc2)oc2ccc(OC)cc21 |  | 20.6 µM (active)
11 | COc1ccc(CN(C(C)=O)c2cccc(C)c2C)cc1 | -29.4% (inactive) | 
12 | COC(=O)c1sccc1S(=O)(=O)N(CC(=O)Nc1cc(F)ccc1F)c1ccc(C)c(C)c1 | 4.72% (inactive) | 
13 | N#C/C(=C\c1ccc([N+](=O)[O-])o1)c1nc2ccccc2[nH]1 |  | 5.17 µM (active)
14 | COc1ccccc1N1N=C(c2ccc([N+](=O)[O-])cc2)CC1c1ccccc1 (stereo not drawn) |  | 1.12 µM (active)
15 | Cc1ccc(-c2cc(C(=O)N/N=C/C(Br)=C/c3ccccc3)n[nH]2)o1 | -23.7% (inactive) | 
16 | O=C1/C(=C/c2ccc([N+](=O)[O-])cc2)Oc2cc(O)ccc21 | -5.76% (inactive) | 
17 | CCCN1C(=O)/C(=C\C=C2\N(CC)c3ccccc3C2(C)C)SC1=S |  | 2.06 µM (active)
18 | CC1(C)Cc2c(sc3ncnc(NNC(=S)NCc4ccccc4)c23)CO1 | -20.8% (inactive) | 
19 | COc1cc(CNCCSc2nnnn2C)ccc1OCc1c(F)cccc1Cl | -4.2% (inactive) | 
20 | Cc1cc(C)c(C(=O)N(CCN(C)C)CC2CCCN(Cc3ccccc3F)C2)o1 (stereo not drawn) | 2.52% (inactive) | 
21 | CCCCCCNc1ccc(/C=C/c2ccnc3ccccc23)cc1 |  | 18.4 µM (active)

Row | SMILES | max response | Potency
22 | CC(=O)N1CCc2nc3sc(C(=O)c4ccc(F)cc4)c(N)c3c(C(F)(F)F)c2C1 |  | 20.6 µM (active)
23 | O=C(NC1CC1)c1cccc2c1C(=O)c1ccc(N3CCC(Cc4ccccc4)CC3)cc1S2(=O)=O |  | 20.6 µM (active)
24 | COc1cc(/C=C/C(=O)c2ccc3c(c2)OCCO3)cc(Br)c1OCC(=O)N(C)C |  | 15.8 µM (active)
25 | N#C/C(N=Nc1ccccc1O)=N\Nc1ccccc1O |  | 14.6 µM (active)
26 | COc1cc(/C=C2/CC/C(=C/c3ccc(O)c(OC)c3)C2=O)ccc1O | -11.3% (inactive) | 
27 | NNC(=S)Nc1c(F)cc(F)cc1Br | 1.43% (inactive) | 
28 | COCCCNC(=S)N/N=C/c1cccc(OC)c1O | -1.71% (inactive) | 
29 | CCN(CC)c1ccc2cc(-c3nc(-c4ccccc4)no3)c(=O)oc2c1 |  | 3.66 µM (active)
30 | Cc1ccc(N=C2NC(=O)/C(=C/c3cccn3C)S2)cc1 |  | 9.94 µM (active)
31 | CCOC(=O)c1ccc(Nc2nc3ccccc3nc2NS(=O)(=O)c2ccc(Cl)cc2)cc1 | -8.48% (inactive) | 
32 | N#Cc1c(C(F)(F)F)cc(-c2cccs2)nc1SCC(=O)Nc1cccc(Cl)c1 | -7.91% (inactive) | 
33 | O=C(CCCCl)Oc1ccc2cc(-c3ccc4ccccc4n3)c(=O)oc2c1 | 3.21% (inactive) | 
34 | CCOc1ccc(N(C)c2ccc(/C=C3/SC(=S)NC3=O)cc2)cc1 |  | 15.8 µM (active)
35 | CNC(=S)N/N=C(\C)c1ccc(Cl)s1 | -3.1% (inactive) | 
36 | CCOC(=O)c1ccc(NC(=O)CSc2nc(-c3cccs3)cc(C(F)(F)F)c2C#N)cc1 |  | 16.4 µM (active)
37 | CNCC(O)Cn1c2c(c3ccccc31)CCCC2 (stereo not drawn) | 1.63% (inactive) | 
38 | N#CC1CC(c2ccccc2)Nc2cc(Cl)ccc2N1 (stereo not drawn) | -26.3% (inactive) | 
39 | C[N+](C)(C)CCC(=O)N1C/C(=C/c2ccccc2)C(=O)/C(=C\c2ccccc2)C1 | -12.6% (inactive) | 
40 | O=Cc1s/c(=N\S(=O)(=O)c2ccccc2)n(CCCCl)c1Cl | -29.9% (inactive) | 
41 | Cc1ccc(NC2=C(Cl)C(=O)N(C3CCCCC3)C2=O)cc1 | -3.54% (inactive) | 
42 | C/C(=N\NC(=S)NCc1ccccc1)c1cccs1 | -3.71% (inactive) | 

Row | SMILES | max response | Potency
43 | Cc1nc(NC(=O)/C=C/c2ccco2)sc1C | -21.9% (inactive) | 
44 | C/C(=N\Nc1nccnc1Cl)c1ccc(Cl)c(Cl)c1 | 0.009% (inactive) | 
45 | Cc1ccc(CNC(=O)c2cccc3c2C(=O)c2ccc(N4CCC(C)CC4)cc2S3(=O)=O)cc1 |  | 16.4 µM (active)
46 | CSc1nsc(/C=C/Nc2ccc(F)cc2)c1C#N | -9.4% (inactive) | 
47 | COc1ccc(/C=C2/CSC/C(=C/c3ccc(OC)c(OC)c3)C2=O)cc1OC |  | 5.59 µM (active)
48 | CC1=CC(C)(C)NC(=S)N1c1ccc2ccccc2c1 | 1.72% (inactive) | 
49 | COc1ccccc1-c1cc(C(=O)NN)[nH]n1 | 7.62% (inactive) | 
50 | COc1cc(C(=O)NCCOc2cc(C)cc(C)c2)c(Br)c(OC)c1OC | -22.9% (inactive) | 
51 | CCOC(=O)/C=c1/s/c(=C\c2c(OC)ccc3ccccc23)c(=O)n1CC(=O)NCC1CCCO1 (stereo not drawn) |  | 11.2 µM (active)
52 | Cc1ccccc1N1C(=O)c2cccc3c(N(C)CCO)ccc(c23)C1=O | -29.5% (inactive) | 
53 | COc1ccc2nc(NC(=S)NC(=O)c3ccco3)sc2c1 | -0.262% (inactive) | 
54 | CN1/C(=C/C=C(C#N)C#N)C(C)(C)c2ccccc21 |  | 18.4 µM (active)
55 | CC(=O)c1cccc(-c2ccnc3c2CC(C(=O)Nc2ccc(Cl)cc2)O3)c1 (stereo not drawn) | -28.2% (inactive) | 
56 | CCN1CCc2nc3sc(C(=O)c4ccccc4)c(N)c3cc2C1 |  | 16.4 µM (active)
57 | Fc1ccc(CNc2nc3ccccc3n3nnnc23)cc1 |  | 23.1 µM (active)
58 | CC(C)CN(CC(C)C)S(=O)(=O)c1ccc(C(=O)Nc2sc3c(c2C(N)=O)CCN(C(C)C)C3)cc1 |  | 20.6 µM (active)
59 | O=[N+]([O-])c1ccc(/C=C/C2=NN(c3ccccc3)C(c3ccco3)C2)o1 (stereo not drawn) |  | 2.59 µM (active)
60 | Cc1sc2nc(CSCC(=O)Nc3ccccc3C#N)[nH]c(=O)c2c1C | -12.7% (inactive) | 
61 | O=C(Cn1ncc(Cl)c(Cl)c1=O)N1CCN(S(=O)(=O)c2ccc3ccccc3c2)CC1 | -29% (inactive) | 
62 | COc1cccc(N=C2NC(=O)/C(=C/c3cc([N+](=O)[O-])ccc3O)S2)c1 | -16.1% (inactive) | 
63 | N#Cc1c(C(F)(F)F)cc(-c2ccccc2)nc1SCc1nc(N)nc(N2CCOCC2)n1 |  | 5.8 µM (active)

Row | SMILES | max response | Potency
64 | Nc1c(C(=O)N/N=C/c2ccccc2Cl)oc2nc(-c3ccccc3)cc(-c3ccco3)c12 |  | 2.91 µM (active)
65 | COc1ccc(-c2csc(NC(=S)NC(=O)/C=C/c3ccco3)n2)cc1Br |  | 7.04 µM (active)
66 | Cc1ccc(/C=N/NC(=O)c2nc3nc(C)cc(C)n3n2)cc1 | 1.02% (inactive) | 
67 | COc1ccc(C2=CC(c3ccc(N(C)C)cc3)n3nnnc3N2)cc1 (stereo not drawn) | -6.88% (inactive) | 
68 | COc1ccc2c(c1)N(C)/C(=C/c1cccc[n+]1C)S2 |  | 7.04 µM (active)
69 | CCc1ccc(N=Nc2ccc(O)c3[nH]cnc23)cc1 |  | 13 µM (active)
70 | COc1cc(N2CCCC2)c(OC)cc1/C=C1/NC(=S)NC1=O |  | 3.53 µM (active)
71 | O=C1/C(=C\c2cc([N+](=O)[O-])ccc2O)SC(=S)N1Cc1ccc(Cl)cc1 |  | 20.6 µM (active)
72 | O=C(CN1c2ccccc2Sc2ccccc21)NNC(=O)Nc1cccc(Cl)c1 | -28.8% (inactive) | 
73 | CC(C)COc1ccc(C(=O)N/C(=C/c2cccc([N+](=O)[O-])c2)C(=O)O)cc1 | -0.401% (inactive) | 
74 | COc1ccc(Cn2c(C)nc3c(c2=O)c2nc4ccccc4nc2n3Cc2ccco2)cc1 |  | 14.6 µM (active)
75 | COc1cccc2nccc(/C=C/c3ccc(N(C)C)cc3)c12 |  | 20.6 µM (active)
76 | CCCN1CCc2c(sc(NC(=O)c3ccc(S(=O)(=O)N(C)c4ccccc4)cc3)c2C(=O)NC)C1 |  | 23.1 µM (active)
77 | Clc1ccccc1Cn1c(/C=C/c2ccco2)nc2ccccc21 | -8.9% (inactive) | 
78 | Cc1cc(C)cc(NC(=S)NC(=O)C2CC2)c1 | -4.35% (inactive) | 
79 | Cc1ccccc1NCC(=O)N=Nc1c(O)[nH]c2ccc([N+](=O)[O-])cc12 | -1.42% (inactive) | 
80 | O=c1c(Cl)c2oc3ccccc3nc-2c2ccccc12 |  | 18.4 µM (active)
81 | CCOC(=O)c1cnc(-n2nc(C)cc2C)nc1NNc1nc(-c2ccccc2)cc(-c2ccccc2)n1 | 6.49% (inactive) | 
82 | COc1ccccc1CNC(=O)c1ccc2nc3[nH]c4ccccc4c3nc2c1 | -25.8% (inactive) | 
83 | CCCCOc1ccc(-c2cc(C(F)(F)F)c(C#N)c(SCC(=O)O)n2)cc1 |  | 18.4 µM (active)
